The supplement of paper PMC11732987, “Enantioselective OTUD7B fragment discovery through chemoproteomics screening and high-throughput optimisation” (Communications Chemistry, 2025)

Assays:
Experiment in all cases: log2 ratio of Biotin-Ahx-Ub-VS probe labelling (fragment/DMSO); higher = less target engagement (more negative = stronger competition), active = hit call of the paper (q ≤ 0.05, log2 ratio ≤ -1)
Settings in all cases: compound concentration: 200 uM; treatment time: 3 h
[1] = target: T1, USP42 (UniProt Q9H9J4)
T1 sequence (whole entry): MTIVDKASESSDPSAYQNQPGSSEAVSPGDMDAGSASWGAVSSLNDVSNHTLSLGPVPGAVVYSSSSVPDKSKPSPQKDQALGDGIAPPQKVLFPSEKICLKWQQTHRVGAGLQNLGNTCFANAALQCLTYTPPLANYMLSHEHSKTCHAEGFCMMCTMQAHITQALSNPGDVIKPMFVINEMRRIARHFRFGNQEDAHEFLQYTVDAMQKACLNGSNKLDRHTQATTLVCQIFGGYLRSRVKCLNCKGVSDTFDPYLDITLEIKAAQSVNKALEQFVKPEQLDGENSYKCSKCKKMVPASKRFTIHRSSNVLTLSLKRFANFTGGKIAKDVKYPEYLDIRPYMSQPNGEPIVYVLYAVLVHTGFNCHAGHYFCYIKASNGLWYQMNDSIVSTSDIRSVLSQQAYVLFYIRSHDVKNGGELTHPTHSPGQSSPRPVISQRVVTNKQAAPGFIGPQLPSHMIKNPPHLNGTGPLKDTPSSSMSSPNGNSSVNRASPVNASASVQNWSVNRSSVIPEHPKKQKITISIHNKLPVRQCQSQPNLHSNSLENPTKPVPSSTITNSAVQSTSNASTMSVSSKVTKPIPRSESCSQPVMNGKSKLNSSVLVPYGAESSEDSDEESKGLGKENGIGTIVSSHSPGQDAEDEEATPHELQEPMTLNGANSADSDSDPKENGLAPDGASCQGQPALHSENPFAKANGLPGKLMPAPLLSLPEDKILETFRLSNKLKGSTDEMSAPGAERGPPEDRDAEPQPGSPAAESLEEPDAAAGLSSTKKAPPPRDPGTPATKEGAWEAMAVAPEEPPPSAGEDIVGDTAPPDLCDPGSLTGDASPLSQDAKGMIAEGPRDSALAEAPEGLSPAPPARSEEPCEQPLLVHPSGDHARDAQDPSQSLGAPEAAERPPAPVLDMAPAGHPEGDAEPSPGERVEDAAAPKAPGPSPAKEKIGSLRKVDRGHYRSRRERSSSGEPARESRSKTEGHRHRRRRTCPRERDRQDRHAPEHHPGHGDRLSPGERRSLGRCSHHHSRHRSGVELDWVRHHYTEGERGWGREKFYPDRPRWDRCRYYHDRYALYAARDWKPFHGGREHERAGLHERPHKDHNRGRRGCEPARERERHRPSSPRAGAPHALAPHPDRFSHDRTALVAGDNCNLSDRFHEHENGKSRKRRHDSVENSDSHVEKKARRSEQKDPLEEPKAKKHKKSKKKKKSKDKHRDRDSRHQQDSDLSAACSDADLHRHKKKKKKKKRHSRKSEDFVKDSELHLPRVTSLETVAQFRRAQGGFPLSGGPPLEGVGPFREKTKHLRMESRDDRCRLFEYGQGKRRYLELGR
Summary of the method: (§1)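 Labelled DUBs from HEK293T lysate were NeutrAvidin-enriched, digested with LysC and trypsin, and run by diaPASEF LC-MS/MS. Before that, each 495 µg sample in Tris/CHAPS/IGEPAL buffer with protease inhibitors was treated in triplicate with fragment at 200 µM or vehicle for 3 h, then with Biotin-Ahx-Ub-VS at 0.5 µM final for 1 h. Values are average log2 ratios of fragment over vehicle by unpaired t-test, based on global-median-normalised Spectronaut label-free quantities from proteins with ≥2 unique peptides.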

[2] = target: USP46 (UniProt P62068)
Summary of the method: as §1

[3] = target: T2, USP47 (UniProt Q96K76)
T2 sequence (whole entry): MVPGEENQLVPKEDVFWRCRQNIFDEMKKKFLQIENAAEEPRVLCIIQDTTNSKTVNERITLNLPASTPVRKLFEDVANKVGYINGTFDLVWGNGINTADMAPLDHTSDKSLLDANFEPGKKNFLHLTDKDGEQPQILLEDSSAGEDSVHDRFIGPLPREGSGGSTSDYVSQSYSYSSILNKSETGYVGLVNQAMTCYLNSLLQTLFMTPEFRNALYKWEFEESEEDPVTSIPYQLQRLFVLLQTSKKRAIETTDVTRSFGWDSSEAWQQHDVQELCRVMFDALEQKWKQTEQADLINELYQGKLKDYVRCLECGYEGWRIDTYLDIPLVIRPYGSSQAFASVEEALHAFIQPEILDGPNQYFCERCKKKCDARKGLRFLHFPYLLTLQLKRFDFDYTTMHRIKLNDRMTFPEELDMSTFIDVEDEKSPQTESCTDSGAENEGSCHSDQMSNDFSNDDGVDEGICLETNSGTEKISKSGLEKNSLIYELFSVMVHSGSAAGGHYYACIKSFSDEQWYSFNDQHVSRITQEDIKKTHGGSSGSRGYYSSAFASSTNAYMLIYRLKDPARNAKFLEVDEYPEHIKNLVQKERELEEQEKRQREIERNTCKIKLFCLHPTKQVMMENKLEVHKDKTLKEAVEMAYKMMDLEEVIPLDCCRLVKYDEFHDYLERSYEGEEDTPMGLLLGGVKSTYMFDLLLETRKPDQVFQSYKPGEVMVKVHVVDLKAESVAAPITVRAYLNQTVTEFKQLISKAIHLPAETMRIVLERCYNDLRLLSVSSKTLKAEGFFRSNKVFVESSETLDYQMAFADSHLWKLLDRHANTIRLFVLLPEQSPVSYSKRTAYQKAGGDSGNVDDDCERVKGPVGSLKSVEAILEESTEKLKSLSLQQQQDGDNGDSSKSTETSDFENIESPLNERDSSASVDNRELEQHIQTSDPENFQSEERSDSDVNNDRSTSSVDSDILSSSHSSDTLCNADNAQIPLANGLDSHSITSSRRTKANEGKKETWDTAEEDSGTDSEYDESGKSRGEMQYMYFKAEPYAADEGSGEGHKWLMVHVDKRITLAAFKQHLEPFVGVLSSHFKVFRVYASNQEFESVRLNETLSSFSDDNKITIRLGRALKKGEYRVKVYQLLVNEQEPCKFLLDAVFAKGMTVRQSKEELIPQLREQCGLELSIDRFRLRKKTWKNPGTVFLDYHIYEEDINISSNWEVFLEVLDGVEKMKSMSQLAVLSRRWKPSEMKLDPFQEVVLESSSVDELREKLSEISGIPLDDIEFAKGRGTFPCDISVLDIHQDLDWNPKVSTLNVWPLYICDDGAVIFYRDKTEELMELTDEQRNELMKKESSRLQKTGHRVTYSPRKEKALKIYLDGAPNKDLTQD
Summary of the method: as §1

[4] = target: T3, USP48 (UniProt Q86UV5)
T3 sequence (whole entry): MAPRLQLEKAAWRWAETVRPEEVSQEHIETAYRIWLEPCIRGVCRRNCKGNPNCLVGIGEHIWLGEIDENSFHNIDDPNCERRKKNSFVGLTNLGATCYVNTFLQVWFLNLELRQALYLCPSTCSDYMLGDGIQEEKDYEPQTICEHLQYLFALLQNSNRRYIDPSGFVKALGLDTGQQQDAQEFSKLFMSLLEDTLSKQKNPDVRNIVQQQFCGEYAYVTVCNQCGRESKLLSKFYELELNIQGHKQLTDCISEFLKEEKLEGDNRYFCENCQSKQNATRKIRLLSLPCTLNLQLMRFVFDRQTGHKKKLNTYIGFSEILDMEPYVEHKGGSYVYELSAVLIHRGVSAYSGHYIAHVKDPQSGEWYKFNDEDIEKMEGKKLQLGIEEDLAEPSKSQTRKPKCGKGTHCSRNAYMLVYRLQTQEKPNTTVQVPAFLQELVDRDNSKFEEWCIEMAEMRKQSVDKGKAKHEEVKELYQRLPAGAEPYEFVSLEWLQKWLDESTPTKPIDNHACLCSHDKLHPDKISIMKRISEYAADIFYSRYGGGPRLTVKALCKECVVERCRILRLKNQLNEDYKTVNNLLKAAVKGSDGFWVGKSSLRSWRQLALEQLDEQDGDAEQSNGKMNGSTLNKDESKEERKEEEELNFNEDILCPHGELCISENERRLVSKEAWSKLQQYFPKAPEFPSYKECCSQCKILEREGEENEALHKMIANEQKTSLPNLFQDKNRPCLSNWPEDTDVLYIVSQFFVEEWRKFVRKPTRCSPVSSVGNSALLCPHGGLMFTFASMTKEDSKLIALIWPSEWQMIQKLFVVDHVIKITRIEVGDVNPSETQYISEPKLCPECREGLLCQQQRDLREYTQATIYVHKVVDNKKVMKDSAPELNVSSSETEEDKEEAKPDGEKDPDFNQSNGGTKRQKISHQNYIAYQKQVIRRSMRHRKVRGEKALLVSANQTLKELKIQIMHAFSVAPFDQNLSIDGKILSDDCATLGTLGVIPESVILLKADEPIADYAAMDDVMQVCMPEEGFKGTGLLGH
Summary of the method: as §1

[5] = target: T4, USP5 (UniProt P45974)
T4 sequence (whole entry): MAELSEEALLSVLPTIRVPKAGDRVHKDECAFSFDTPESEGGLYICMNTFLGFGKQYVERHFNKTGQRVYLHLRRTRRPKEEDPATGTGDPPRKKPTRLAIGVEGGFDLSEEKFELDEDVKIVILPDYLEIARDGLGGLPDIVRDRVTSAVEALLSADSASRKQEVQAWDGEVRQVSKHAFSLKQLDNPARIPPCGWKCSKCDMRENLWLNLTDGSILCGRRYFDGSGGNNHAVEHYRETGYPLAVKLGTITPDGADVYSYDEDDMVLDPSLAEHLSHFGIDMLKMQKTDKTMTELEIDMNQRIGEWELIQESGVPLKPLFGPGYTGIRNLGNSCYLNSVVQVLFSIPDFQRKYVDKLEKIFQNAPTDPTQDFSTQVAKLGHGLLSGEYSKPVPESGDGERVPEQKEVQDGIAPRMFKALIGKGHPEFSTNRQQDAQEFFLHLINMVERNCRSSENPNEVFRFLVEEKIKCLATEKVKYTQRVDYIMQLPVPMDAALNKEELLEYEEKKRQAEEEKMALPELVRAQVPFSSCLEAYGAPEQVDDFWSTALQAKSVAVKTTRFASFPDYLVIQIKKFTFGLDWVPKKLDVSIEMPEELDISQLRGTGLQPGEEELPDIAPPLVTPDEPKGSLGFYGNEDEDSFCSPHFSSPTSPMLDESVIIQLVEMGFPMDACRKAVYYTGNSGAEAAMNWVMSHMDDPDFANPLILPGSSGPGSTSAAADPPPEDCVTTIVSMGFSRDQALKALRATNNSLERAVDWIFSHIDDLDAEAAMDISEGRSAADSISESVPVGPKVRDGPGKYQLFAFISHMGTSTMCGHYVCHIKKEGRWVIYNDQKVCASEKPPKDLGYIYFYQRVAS
Summary of the method: as §1

[6] = target: USP54 (UniProt Q70EL1)
Summary of the method: as §1

[7] = target: USP7 (UniProt Q93009)
Summary of the method: as §1

[8] = target: T5, USP8 (UniProt P40818)
T5 sequence (whole entry): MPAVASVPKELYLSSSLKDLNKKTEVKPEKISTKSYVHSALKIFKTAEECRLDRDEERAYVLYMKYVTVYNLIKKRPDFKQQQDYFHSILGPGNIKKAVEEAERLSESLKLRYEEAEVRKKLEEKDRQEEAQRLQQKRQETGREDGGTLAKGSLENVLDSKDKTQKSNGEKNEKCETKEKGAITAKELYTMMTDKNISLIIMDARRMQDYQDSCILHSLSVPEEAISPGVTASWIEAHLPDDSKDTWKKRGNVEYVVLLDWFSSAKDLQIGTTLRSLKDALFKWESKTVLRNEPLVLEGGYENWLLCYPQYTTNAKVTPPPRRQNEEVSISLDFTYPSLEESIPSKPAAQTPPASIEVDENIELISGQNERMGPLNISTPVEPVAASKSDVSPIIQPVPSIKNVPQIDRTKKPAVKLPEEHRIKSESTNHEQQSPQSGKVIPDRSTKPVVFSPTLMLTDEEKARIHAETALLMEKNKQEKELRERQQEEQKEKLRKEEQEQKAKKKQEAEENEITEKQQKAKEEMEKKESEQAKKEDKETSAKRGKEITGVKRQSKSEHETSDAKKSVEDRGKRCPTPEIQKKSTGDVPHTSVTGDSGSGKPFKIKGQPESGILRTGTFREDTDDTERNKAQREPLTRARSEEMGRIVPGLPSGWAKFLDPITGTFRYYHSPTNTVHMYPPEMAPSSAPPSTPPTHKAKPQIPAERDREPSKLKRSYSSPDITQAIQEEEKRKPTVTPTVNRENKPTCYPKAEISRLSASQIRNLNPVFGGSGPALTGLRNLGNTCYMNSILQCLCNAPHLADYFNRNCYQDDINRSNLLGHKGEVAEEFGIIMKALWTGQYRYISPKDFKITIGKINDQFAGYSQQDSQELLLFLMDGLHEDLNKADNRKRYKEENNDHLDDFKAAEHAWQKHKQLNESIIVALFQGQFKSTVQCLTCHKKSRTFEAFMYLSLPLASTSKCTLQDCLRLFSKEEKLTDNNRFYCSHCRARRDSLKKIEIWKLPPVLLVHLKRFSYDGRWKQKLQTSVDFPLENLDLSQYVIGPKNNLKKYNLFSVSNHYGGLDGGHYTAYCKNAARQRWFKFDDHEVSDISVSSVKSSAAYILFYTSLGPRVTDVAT
Summary of the method: as §1

Measured: log2 ratio of Biotin-Ahx-Ub-VS probe labelling

Sequence of USP54 (Q70EL1 whole entry): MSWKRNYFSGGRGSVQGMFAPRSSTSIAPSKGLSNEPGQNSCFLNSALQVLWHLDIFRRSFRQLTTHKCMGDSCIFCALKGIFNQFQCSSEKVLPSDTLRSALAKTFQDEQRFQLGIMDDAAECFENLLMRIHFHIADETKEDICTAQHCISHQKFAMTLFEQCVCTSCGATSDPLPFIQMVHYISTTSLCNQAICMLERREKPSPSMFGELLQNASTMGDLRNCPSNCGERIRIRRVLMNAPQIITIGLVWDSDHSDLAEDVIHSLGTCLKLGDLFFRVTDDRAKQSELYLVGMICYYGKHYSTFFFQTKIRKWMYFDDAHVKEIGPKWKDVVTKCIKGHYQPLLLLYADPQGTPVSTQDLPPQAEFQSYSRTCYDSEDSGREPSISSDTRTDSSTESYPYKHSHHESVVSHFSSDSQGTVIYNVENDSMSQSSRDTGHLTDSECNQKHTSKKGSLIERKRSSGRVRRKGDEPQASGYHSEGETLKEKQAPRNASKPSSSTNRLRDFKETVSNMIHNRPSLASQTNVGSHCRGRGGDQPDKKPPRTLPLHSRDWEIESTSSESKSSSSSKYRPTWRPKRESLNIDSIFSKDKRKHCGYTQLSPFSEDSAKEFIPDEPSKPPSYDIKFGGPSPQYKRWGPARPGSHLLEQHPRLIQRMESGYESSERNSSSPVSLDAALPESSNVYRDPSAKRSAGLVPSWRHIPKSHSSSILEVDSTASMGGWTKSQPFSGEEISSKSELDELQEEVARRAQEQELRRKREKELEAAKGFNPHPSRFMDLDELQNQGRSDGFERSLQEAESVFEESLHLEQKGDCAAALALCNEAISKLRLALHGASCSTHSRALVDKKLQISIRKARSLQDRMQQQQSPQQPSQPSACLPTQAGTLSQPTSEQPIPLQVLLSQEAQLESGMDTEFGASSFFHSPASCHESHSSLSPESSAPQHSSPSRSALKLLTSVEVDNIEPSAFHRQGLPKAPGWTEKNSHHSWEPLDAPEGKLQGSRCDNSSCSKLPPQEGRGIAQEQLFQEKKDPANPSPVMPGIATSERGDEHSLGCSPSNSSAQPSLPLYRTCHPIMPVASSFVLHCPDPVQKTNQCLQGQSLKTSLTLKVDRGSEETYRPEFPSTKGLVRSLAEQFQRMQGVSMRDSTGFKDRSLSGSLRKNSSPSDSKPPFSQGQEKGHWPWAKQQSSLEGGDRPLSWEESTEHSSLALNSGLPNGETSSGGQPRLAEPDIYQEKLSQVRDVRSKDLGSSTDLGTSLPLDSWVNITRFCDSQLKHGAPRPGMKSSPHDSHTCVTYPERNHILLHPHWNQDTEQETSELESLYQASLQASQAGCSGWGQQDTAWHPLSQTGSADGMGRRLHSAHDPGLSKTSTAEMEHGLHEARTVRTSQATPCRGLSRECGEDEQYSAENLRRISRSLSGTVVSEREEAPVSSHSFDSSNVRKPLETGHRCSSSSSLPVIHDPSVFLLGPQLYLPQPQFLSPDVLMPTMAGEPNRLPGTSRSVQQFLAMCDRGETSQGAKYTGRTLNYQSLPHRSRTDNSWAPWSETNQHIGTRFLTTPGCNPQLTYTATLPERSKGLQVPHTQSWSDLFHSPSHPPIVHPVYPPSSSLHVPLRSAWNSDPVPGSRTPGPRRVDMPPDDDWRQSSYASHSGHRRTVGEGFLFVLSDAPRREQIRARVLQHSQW
Sequence of USP46 (P62068 whole entry): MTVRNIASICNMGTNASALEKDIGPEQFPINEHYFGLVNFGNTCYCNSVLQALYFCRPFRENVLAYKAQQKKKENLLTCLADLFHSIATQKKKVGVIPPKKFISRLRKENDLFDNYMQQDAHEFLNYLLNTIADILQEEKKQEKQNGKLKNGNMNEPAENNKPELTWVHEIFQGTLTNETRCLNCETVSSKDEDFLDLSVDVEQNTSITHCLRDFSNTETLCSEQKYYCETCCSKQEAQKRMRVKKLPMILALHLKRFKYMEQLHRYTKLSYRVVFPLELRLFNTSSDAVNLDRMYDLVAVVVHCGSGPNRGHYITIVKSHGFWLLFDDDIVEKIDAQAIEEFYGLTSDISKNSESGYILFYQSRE
Sequence of USP7 (Q93009 whole entry, looked up): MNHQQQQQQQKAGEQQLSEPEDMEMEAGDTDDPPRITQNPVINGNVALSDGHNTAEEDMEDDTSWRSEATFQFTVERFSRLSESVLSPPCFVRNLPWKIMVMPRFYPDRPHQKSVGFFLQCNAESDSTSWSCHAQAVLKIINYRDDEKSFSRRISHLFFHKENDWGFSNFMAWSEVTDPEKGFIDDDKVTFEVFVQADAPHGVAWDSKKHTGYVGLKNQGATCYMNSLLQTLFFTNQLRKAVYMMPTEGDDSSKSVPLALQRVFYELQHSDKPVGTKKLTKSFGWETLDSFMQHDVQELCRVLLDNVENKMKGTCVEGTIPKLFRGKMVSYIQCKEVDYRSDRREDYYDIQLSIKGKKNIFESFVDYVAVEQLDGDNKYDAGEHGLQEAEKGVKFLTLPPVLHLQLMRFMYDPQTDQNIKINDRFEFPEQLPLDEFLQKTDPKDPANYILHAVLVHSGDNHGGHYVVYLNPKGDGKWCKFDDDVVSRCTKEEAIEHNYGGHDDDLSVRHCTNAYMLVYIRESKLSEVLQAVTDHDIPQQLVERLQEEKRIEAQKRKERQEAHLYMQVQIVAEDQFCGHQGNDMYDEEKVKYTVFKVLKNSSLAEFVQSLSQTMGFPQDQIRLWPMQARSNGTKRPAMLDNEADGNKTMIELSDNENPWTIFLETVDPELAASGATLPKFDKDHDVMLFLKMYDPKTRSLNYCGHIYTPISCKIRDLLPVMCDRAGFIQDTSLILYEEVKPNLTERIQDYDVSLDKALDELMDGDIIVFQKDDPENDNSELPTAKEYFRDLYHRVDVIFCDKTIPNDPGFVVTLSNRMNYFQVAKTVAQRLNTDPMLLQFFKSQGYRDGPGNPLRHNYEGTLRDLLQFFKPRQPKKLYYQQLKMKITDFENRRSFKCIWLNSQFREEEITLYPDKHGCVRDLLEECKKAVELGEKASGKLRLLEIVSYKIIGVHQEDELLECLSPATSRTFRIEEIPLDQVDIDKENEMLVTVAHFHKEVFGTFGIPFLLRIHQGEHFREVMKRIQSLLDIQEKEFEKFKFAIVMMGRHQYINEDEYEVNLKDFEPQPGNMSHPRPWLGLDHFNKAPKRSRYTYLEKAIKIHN

Cc1ccc(C)c(Oc2ccc(CNC(=O)CCl)cn2)c1.Cl
inactive: [1] -0.119 | [2] 0.00613 | [3] -0.424 | [4] -0.619 | [5] -0.165 | [6] 0.136 | [7] -0.376 | [8] -0.519
